From the supplement of paper PMC3334620
In all, about 33,000 sequences were measured (“E-score (-0.5 to 0.5)”: median about -0.035, highest 2% from about 0.35 on). Many of the other results were omitted from the sample, so the highest values are more common in it than they were.

Target: T1, Pdr3 (UniProt P33200)
T1 sequence: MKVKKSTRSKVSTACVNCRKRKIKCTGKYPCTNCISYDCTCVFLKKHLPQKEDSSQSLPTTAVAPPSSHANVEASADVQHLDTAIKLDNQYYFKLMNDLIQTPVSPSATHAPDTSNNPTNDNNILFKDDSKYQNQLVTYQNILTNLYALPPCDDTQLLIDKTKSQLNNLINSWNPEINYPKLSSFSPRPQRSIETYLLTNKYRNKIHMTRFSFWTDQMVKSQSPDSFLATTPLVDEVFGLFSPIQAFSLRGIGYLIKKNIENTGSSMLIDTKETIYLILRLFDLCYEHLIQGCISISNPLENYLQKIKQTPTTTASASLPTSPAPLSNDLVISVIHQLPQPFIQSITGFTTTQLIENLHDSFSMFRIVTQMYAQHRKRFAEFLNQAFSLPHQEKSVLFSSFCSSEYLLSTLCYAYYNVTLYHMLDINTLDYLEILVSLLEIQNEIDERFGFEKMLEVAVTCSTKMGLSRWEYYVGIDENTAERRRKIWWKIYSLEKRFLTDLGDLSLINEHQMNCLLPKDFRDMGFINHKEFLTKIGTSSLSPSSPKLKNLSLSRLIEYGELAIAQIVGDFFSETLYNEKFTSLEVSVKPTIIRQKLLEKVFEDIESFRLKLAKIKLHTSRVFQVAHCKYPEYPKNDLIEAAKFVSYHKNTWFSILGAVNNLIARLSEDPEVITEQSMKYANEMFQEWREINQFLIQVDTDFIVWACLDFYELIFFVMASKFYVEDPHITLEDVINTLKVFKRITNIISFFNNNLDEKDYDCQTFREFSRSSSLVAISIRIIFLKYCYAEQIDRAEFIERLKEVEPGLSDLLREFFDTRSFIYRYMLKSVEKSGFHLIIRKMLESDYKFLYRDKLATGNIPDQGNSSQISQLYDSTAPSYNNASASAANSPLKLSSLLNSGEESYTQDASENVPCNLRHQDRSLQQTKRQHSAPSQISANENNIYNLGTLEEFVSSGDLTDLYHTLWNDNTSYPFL
Assay: PBM E-score (8-mer binding enrichment) (E-score (-0.5 to 0.5)); higher = stronger / more preferred TF binding
Conditions: protein concentration: 200 nM; construct: GST-full length
Procedure, shortened: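 Using PURExpress in vitro transcription/translation, GST-tagged yeast transcription factors were made in full-length or DNA-binding-domain form. These were applied at about 100-200 nM to double-stranded universal all-10-mer Agilent arrays, and bound protein was detected with fluorescent anti-GST. Scans were normalised with masliner before the Universal PBM Analysis Suite assigned E-scores to ungapped eight-base words pooled with their reverse complements.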

Sequence	PBM E-score
GACCTAGA	-0.115
AGAACTCA	0.00923
TCACGGCA	0.193
ACCGTTCT	-0.0192
TAAACGGA	0.366
CAGTCGGC	0.0494
ATGCGCAT	0.165
CTTGCGGA	0.137
TACGGGAA	0.261
CCGAAGAG	0.129
CCGGACAA	0.329
CATTTCTC	0.0391
ACCCCGGT	0.186
AGCGGGAC	0.185
TAAGCACA	0.108
TAAGGGTA	-0.262
TCCCGGCA	0.323
CGCGGCGC	0.398
ACTAGAAA	-0.213
AGAAAGTG	-0.177
CCGTTTTC	0.202
TACCGGTA	0.103
GGCGAGCA	0.0206
ACTTCCTG	-0.121
GAAAACTA	0.0457
CCCCGGCA	0.189

Sequence	PBM E-score
CGCGGATC	0.431
AATTCCCT	-0.207
CCGGCACC	0.369
ACTTCGGA	0.318
AGGAACAC	0.168
TCACGGAA	0.464
AATTCGCA	0.255
CTCTTCAG	-0.243
AAGCGGAA	0.387
ATCACCCG	0.358
ACGCGGTC	0.181
CCGGGACA	0.376
ACTCGGAC	0.305
GTTGATCA	0.0338
AATCCCGG	0.407
ACCCTCCC	0.299
CGTGCCTC	-0.0179
CTCGGAAA	0.372
AATCGTCA	-0.112
ACGGAGTC	0.193
TACACGGA	0.3
GTCCGTTA	0.321
AGTTTCCC	0.0499
CTTCGGAA	0.438
CTGGCGGA	0.131
ATCTCGGG	0.278

Sequence	PBM E-score
ATTCCGCC	0.417
CGGATACC	0.31
AGATCCGA	0.169
AACCACCC	-0.00213
AACCTCCG	0.219
CGACCTCC	0.208
CTATCAGC	-0.156
GCGGGCCA	0.0261
GATCCAAA	0.064
CTAGGAAC	-0.0409
ATCTTCGA	-0.115
CGGGGAGA	0.28
GACCGGCA	0.0622
GTACCGTA	0.029
CCCATCCC	0.133
ACCAGCAA	0.0732
AAGTGCAC	0.0238
CAGGGCAA	0.0442
CAGTTCCA	-0.0348
CCCGGTGC	0.215
CAGGATCC	0.0521
AACGGTCA	0.146
ATGCGGAG	0.0777
CTGGAAAA	0.144
ACGCTACC	-0.183
CAGGCGGG	0.0666

Sequence	PBM E-score
CCGGGTTA	0.353
ATGCACAA	-0.0898
CCCGGCAC	0.154
TATACGGA	0.221
CGCCGGAC	0.316
AGGAAACC	0.00802
ATAGCCCG	0.0917
CCGAGCCG	0.359
ATCGGAAC	0.469
ATGCCAGC	-0.22
GGAACTAA	0.296
CATCCGGA	0.426
AGCGAGCA	-0.189
GAATCACC	-0.027
CTCTTCTC	-0.18
ACGGATCA	0.366
AATTTCCC	0.0432
CAGATCCG	0.314
GCGGATCA	0.296
CAATCCGG	0.394
GAAACTCC	0.0961
GTACTCGA	-0.0779
CGGCGCGC	0.245
AAGCGGAT	0.309
ACTTTGAA	-0.202
GCTGTACC	-0.00444

Sequence	PBM E-score
AGCGCCCT	0.0102
ACGGCCGA	0.293
TAACGGAA	0.453
CATTCCGC	0.421
TGAACGAA	-0.195
GGTATTAC	0.225
GCTACTGA	0.00622
ACCTTTCT	-0.129
AGATTGTC	0.0868
CATGAGTA	-0.168
CTGCTCGA	-0.176
AGCGGAAC	0.457
ACCGGAAT	0.411
ACGGGACA	0.311
AGCGGATC	0.374
CTAAGAAC	0.165
GAAAGCCC	0.201
CGCTCGGA	0.359
GTCTTCAA	-0.189
TTCCCCAA	-0.0249
CGGAATGA	0.435
GCCCGGAC	0.282
GCGACACA	-0.0561
TAATCGGA	0.324
AACTCCGT	0.271
AACAGCTT	0.048

Sequence	PBM E-score
CAGTGCTC	-0.213
AGATCGGG	0.0992
AGCGGAAA	0.391
GTAACCCA	0.0499
CGATAGCG	0.0636
AATCCGCT	0.16
ATCTTTCC	0.265
CGTGAGGA	-0.063
AGCTGTTG	-0.0549
CCTAGTGC	-0.0662
GTCCCGGA	0.394
ACGCGGAA	0.407
AGCTTAAG	-0.0452
TGCCGAAA	0.118
CGGGGAAC	0.258
CTCATTCC	0.356
TGCGGAAA	0.357
GTCAGATA	-0.0744
TCGGAGAA	0.225
AGCGCGGA	0.331
GCGGGATA	0.322
AGCCGCGG	0.485
CTCGGACC	0.359
AATCCCTG	-0.0189
TGGAAAAA	0.0433
CCGGAGCC	0.403

Sequence	PBM E-score
CGGGCGTA	0.0837
CGTCCGGC	0.321
AGTATTGC	-0.0115
ATAGTTAA	-0.038
ATTCCGGG	0.458
CTTCCGAC	0.267
TAAACGTA	-0.137
GGTTCGGA	0.34
ATTACACA	-0.0105
CATCCCCA	-0.0591
ACGCCGGG	0.251
CTCCACGA	-0.144
CCTCCGGC	0.32
CGCGGCAA	0.341
CGGGACAC	0.245
CCCGGGCG	0.421
CCCGCGCG	0.382
CATTCCCG	0.274
AGCCGGGC	0.137
GCGCCGTA	0.251
